# According to PubChem BioAssay (EPA / NIEHS):
# Active and inactive are the calls of the source. Rule for the calls: active = hit-call score of the fitted dose curve at least 0.9, where 1 is the maximum; inactive = score below 0.9.
# Assays:
# Settings in all cases: mRNA level, 48 h; actives raise or lower the signal
# [1] = read-out: Apolipoprotein A-V (APOA5) gene, APOA5 (gene 116519); experiment: LTEA_HepaRG_APOA5: Life Technologies and Expression Analysis (LTEA) Assay for Apolipoprotein A-V (APOA5) gene using HepaRG (AID 2283474)
# Outline: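 Differentiated HepaRG cells in serum-free induction medium, exposed 48 h in duplicate to eight half-log concentrations topping at 100 uM (0.5% DMSO). APOA5 mRNA by Fluidigm TaqMan qRT-PCR, normalized to ACTB, GAPDH and POLR2A; bidirectional fit versus DMSO.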
# [2] = read-out: Bcl-2 (BID) gene, BID (gene 637); experiment: LTEA_HepaRG_BID: Life Technologies and Expression Analysis (LTEA) Assay for Bcl-2 (BID) gene using HepaRG (AID 2283476)
# Outline: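 Gain or loss of BID expression is fitted relative to 0.5% DMSO vehicle. Human HepaRG liver cells received a 48 h chemical exposure over an eight-point concentration range.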
# Caspase-3 (Homo sapiens) = Caspase-3 (Homo sapiens) (UniProt P42574); experiment: LTEA_HepaRG_CASP3: Life Technologies and Expression Analysis (LTEA) Assay for cysteine-aspartic acid protease (CASP3) using HepaRG (AID 2283477)
# Outline: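 Differentiated HepaRG cells, plated 48 h, were treated in duplicate in serum-free induction medium for 48 h with eight half-log concentrations up to 100 uM in 0.5% DMSO. CASP3 mRNA measured by qRT-PCR, normalized to ACTB, GAPDH, POLR2A.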
# [3] = read-out: Cytochrome P450 (CYP24A1), CYP24A1 (gene 1591); experiment: LTEA_HepaRG_CYP24A1: Life Technologies and Expression Analysis (LTEA) Assay for Cytochrome P450 (CYP24A1) using HepaRG (AID 2283478)
# Outline: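 HepaRG cells plated 48 h, then exposed in duplicate in serum-free induction medium for 48 h to 8-point half-log series from 100 uM in 0.5% DMSO. CYP24A1 mRNA by Fluidigm qRT-PCR, normalized to ACTB, GAPDH, POLR2A; bidirectional fit versus DMSO.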
# [4] = read-out: Cytochrome P450 (CYP1A2), CYP1A2 (gene 1544); experiment: LTEA_HepaRG_CYP1A2: Life Technologies and Expression Analysis (LTEA) Assay for Cytochrome P450 (CYP1A2) using HepaRG (AID 2283479)
# Outline: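 Differentiated human HepaRG cells in serum-free induction medium exposed 48 hours in duplicate to 8 half-log concentrations from 100 uM, 0.5% DMSO. CYP1A2 mRNA quantified by qRT-PCR, normalized to ACTB, GAPDH and POLR2A; bidirectional fitting versus DMSO.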
# [5] = read-out: cysteine-aspartic acid protease (CASP8), CASP8 (gene 841); experiment: LTEA_HepaRG_CASP8: Life Technologies and Expression Analysis (LTEA) Assay for cysteine-aspartic acid protease (CASP8) using HepaRG (AID 2283480)
# Outline: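 HepaRG, 48 h exposure, duplicate wells; 8 conc, half-log from 100 uM, 0.5% DMSO. Serum-free induction medium. CASP8 mRNA by TaqMan qRT-PCR, norm. ACTB/GAPDH/POLR2A; gain/loss fitted vs DMSO.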
# [6] = read-out: Cytochrome P450 (CYP2B6), CYP2B6 (gene 1555); experiment: LTEA_HepaRG_CYP2B6: Life Technologies and Expression Analysis (LTEA) Assay for Cytochrome P450 (CYP2B6) using HepaRG (AID 2283481)
# Outline: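 Differentiated human HepaRG cells in serum-free induction medium, dosed in duplicate for 48 h over 8 half-log concentrations topping at 100 uM (0.5% DMSO). CYP2B6 mRNA measured by TaqMan qRT-PCR, normalized to ACTB, GAPDH, POLR2A; bidirectional fit versus DMSO.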
# [7] = read-out: Apoptosis regulator Bcl-2 (Homo sapiens) (UniProt P10415); experiment: LTEA_HepaRG_BCL2: Life Technologies and Expression Analysis (LTEA) Assay for Bcl-2 gene using HepaRG (AID 2283475);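 note: BCL2 transcript by TaqMan qRT-PCR normalised to ACTB GAPDH and POLR2A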
# Outline: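 Expression change of BCL2 mRNA in HepaRG after 48 h dosing, quantified by TaqMan qRT-PCR against three endogenous controls. Concentration-response used eight points up to 100 uM, vehicle 0.5% DMSO.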
# [8] = read-out: Cytochrome P450 2C19 (Homo sapiens) (UniProt P33261); experiment: LTEA_HepaRG_CYP2C19: Life Technologies and Expression Analysis (LTEA) Assay for CYP2C19 using HepaRG (AID 2283482)
# Outline: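 Differentiated HepaRG cells in serum-free induction medium exposed 48 h in duplicate, 8 concentrations from 100 uM by half-log steps in 0.5% DMSO. CYP2C19 mRNA measured by TaqMan qRT-PCR, normalized to ACTB, GAPDH, POLR2A. Bidirectional fit versus DMSO.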
# CYP2C8 (gene 1558) = experiment: LTEA_HepaRG_CYP2C8: Life Technologies and Expression Analysis (LTEA) Assay for CYP2C8 using HepaRG (AID 2283483)
# Outline: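 CYP2C8 mRNA induction or loss, by qRT-PCR normalized to ACTB/GAPDH/POLR2A, is read in HepaRG cells after 48 h treatment. Concentrations run from 100 uM down in half-log dilutions, with 0.5% DMSO as vehicle and baseline.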
# Caspase-3 (Homo sapiens), sequence (P42574 whole entry, looked up): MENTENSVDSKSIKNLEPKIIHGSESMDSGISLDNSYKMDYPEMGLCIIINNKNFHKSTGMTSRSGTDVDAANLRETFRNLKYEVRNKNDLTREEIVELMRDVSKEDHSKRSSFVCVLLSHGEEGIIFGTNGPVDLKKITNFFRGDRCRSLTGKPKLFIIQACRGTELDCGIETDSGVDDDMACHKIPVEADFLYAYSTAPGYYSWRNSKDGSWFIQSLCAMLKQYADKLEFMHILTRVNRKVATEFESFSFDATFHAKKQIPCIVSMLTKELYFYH
# Apoptosis regulator Bcl-2 (Homo sapiens), sequence (P10415 whole entry, looked up): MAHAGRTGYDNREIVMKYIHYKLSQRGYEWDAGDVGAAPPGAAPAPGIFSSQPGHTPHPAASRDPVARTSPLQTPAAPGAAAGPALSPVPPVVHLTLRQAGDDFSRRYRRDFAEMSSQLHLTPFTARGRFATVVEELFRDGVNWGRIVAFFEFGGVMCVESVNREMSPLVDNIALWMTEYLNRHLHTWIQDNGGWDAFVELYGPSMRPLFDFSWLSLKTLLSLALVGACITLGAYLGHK
# Cytochrome P450 2C19 (Homo sapiens), sequence (P33261 whole entry, looked up): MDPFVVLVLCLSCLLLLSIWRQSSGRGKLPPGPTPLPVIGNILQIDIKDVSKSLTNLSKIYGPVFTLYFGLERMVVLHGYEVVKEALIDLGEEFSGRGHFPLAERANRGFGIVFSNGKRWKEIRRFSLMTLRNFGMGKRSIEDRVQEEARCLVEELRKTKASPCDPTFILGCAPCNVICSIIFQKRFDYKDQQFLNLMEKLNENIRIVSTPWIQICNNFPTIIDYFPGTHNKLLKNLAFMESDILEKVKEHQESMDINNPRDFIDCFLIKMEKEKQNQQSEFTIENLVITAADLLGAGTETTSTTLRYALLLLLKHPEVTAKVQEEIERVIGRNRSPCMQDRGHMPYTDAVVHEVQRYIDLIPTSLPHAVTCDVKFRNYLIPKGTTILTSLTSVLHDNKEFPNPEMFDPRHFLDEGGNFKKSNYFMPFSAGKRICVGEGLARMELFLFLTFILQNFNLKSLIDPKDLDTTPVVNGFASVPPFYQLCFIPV
smiles,measurement,setting,value
O=C1CCCCC1,outcome,[1],inactive
same,outcome,[2],inactive
same,outcome,Caspase-3 (Homo sapiens),inactive
same,outcome,[3],inactive
same,outcome,[4],inactive
same,outcome,[5],inactive
same,outcome,[6],inactive
CC(=O)CC(c1ccccc1)c1c(O)c2ccccc2oc1=O (configuration not stated),outcome,[1],inactive
same,outcome,[7],inactive
same,outcome,[2],inactive
same,outcome,Caspase-3 (Homo sapiens),inactive
same,outcome,[3],inactive
same,outcome,[4],inactive
same,outcome,[5],inactive
same,AC50,[8],5.47 µM (active)
same,outcome,CYP2C8 (gene 1558),inactive
CCCCOC(=O)CCCCC(=O)OCCCC,outcome,[1],inactive
same,outcome,[7],inactive
same,outcome,[2],inactive
same,outcome,Caspase-3 (Homo sapiens),inactive
same,outcome,[3],inactive
same,AC50,[4],50 µM (active)
same,outcome,[5],inactive
same,outcome,CYP2C8 (gene 1558),inactive
CCOCCOCCO,outcome,[1],inactive
same,outcome,[7],inactive
same,outcome,[2],inactive
same,outcome,Caspase-3 (Homo sapiens),inactive
same,outcome,[3],inactive
same,outcome,[4],inactive
same,outcome,[5],inactive
same,outcome,[8],inactive
same,outcome,CYP2C8 (gene 1558),inactive
CCc1cc(C2=C(C(=O)O)N(c3ccccc3C(F)(F)F)S(=O)(=O)c3ccccc32)cc2c1OCO2,AC50,[1],77.2 µM (active)
same,outcome,[2],inactive
same,outcome,Caspase-3 (Homo sapiens),inactive
same,outcome,[3],inactive
same,outcome,[4],inactive
same,outcome,[5],inactive
same,AC50,[6],90.5 µM (active)
same,AC50,[8],91.9 µM (active)
same,AC50,CYP2C8 (gene 1558),91.7 µM (active)
CS(=O)(=O)c1ccc([C@@H](C[C@H]2CCC(=O)C2)C(=O)Nc2cnccn2)cc1Cl,AC50,[1],50 µM (active)
same,AC50,[7],16.1 µM (active)
same,AC50,[2],2.25 µM (active)
same,AC50,Caspase-3 (Homo sapiens),0.843 µM (active)
same,AC50,[5],1.2 µM (active)
same,AC50,CYP2C8 (gene 1558),1.09 µM (active)
CCCCC(CC)CO (configuration not stated),outcome,[1],inactive
same,outcome,[7],inactive
same,outcome,[2],inactive
same,outcome,Caspase-3 (Homo sapiens),inactive
same,outcome,[3],inactive
same,AC50,[4],50 µM (active)
same,outcome,[5],inactive
same,outcome,CYP2C8 (gene 1558),inactive
O=C(O)CC(O)(CC(=O)O)C(=O)O,outcome,[1],inactive
same,outcome,[7],inactive
same,outcome,[2],inactive
same,outcome,Caspase-3 (Homo sapiens),inactive
same,outcome,[3],inactive
same,outcome,[4],inactive
same,outcome,[5],inactive
same,outcome,[8],inactive
same,outcome,CYP2C8 (gene 1558),inactive
CN(C)CCCN1c2ccccc2Sc2ccc(Cl)cc21,AC50,[1],85.8 µM (active)
same,outcome,[7],inactive
same,outcome,[2],inactive
same,outcome,Caspase-3 (Homo sapiens),inactive
same,outcome,[3],inactive
same,AC50,[4],19.4 µM (active)
same,AC50,[5],94.5 µM (active)
same,outcome,CYP2C8 (gene 1558),inactive
COC(=O)CCC(=O)OC,outcome,[1],inactive
same,outcome,[2],inactive
same,outcome,Caspase-3 (Homo sapiens),inactive
same,outcome,[3],inactive
same,outcome,[4],inactive
same,outcome,[5],inactive
same,outcome,[6],inactive
same,outcome,[8],inactive
same,outcome,CYP2C8 (gene 1558),inactive
CCCCCCC(CCCCCCCCCCC(=O)OCC(COC(C)=O)OC(C)=O)OC(C)=O (configuration not stated),outcome,[1],inactive
same,outcome,[7],inactive
same,outcome,[2],inactive
same,outcome,Caspase-3 (Homo sapiens),inactive
same,outcome,[3],inactive
same,outcome,[4],inactive
same,outcome,[5],inactive
same,outcome,CYP2C8 (gene 1558),inactive
CCCCC(CC)COC(=O)CCCCCCCC(=O)OCC(CC)CCCC (configuration not stated),outcome,[1],inactive
same,outcome,[7],inactive
same,outcome,[2],inactive
same,outcome,Caspase-3 (Homo sapiens),inactive
same,outcome,[3],inactive
same,outcome,[4],inactive
same,outcome,[5],inactive
same,outcome,CYP2C8 (gene 1558),inactive
O=C(NS(=O)(=O)/C=C/c1cccs1)c1ccc(F)cc1Br,outcome,[1],inactive
same,outcome,[2],inactive
same,outcome,Caspase-3 (Homo sapiens),inactive
same,outcome,[3],inactive
same,outcome,[4],inactive
same,outcome,[5],inactive
same,outcome,[6],inactive
same,AC50,[8],13 µM (active)
same,outcome,CYP2C8 (gene 1558),inactive
C=CCCCCCCCCCCCC,outcome,[1],inactive
same,outcome,[7],inactive
same,outcome,[2],inactive
same,outcome,Caspase-3 (Homo sapiens),inactive
same,outcome,[3],inactive
same,AC50,[4],50 µM (active)
same,outcome,[5],inactive
same,outcome,[8],inactive
same,outcome,CYP2C8 (gene 1558),inactive
CCCCCCCCCCCCCCCCO,outcome,[1],inactive
same,outcome,[7],inactive
same,outcome,[2],inactive
same,outcome,Caspase-3 (Homo sapiens),inactive
same,outcome,[3],inactive
same,outcome,[4],inactive
same,outcome,[5],inactive
same,outcome,[8],inactive
same,outcome,CYP2C8 (gene 1558),inactive
COC(=O)CCCC(=O)OC,outcome,[1],inactive
same,outcome,[2],inactive
same,outcome,Caspase-3 (Homo sapiens),inactive
same,outcome,[3],inactive
same,outcome,[4],inactive
same,outcome,[5],inactive
same,outcome,[6],inactive
same,outcome,[8],inactive
same,outcome,CYP2C8 (gene 1558),inactive
COC(=O)[C@H]1[C@H]2C[C@@H]3c4[nH]c5cc(OC)ccc5c4CCN3C[C@H]2C[C@@H](OC(=O)c2cc(OC)c(OC)c(OC)c2)[C@@H]1OC,AC50,[1],55.6 µM (active)
same,AC50,[7],42.2 µM (active)
same,outcome,[2],inactive
same,outcome,Caspase-3 (Homo sapiens),inactive
same,outcome,[3],inactive
same,AC50,[4],9.74 µM (active)
same,outcome,[5],inactive
same,AC50,[8],63.4 µM (active)
same,AC50,CYP2C8 (gene 1558),63.5 µM (active)
Oc1ccccc1O,outcome,[1],inactive
same,outcome,[7],inactive
same,outcome,[2],inactive
same,outcome,Caspase-3 (Homo sapiens),inactive
same,outcome,[3],inactive
same,outcome,[4],inactive
same,outcome,[5],inactive
same,outcome,CYP2C8 (gene 1558),inactive
Cn1cnc2c1c(=O)[nH]c(=O)n2C,outcome,[1],inactive
same,outcome,[2],inactive
same,outcome,Caspase-3 (Homo sapiens),inactive
same,outcome,[5],inactive
CN(C)C(=O)NC1(c2ccccc2)CCN(CCC[C@]2(c3ccc(Cl)c(Cl)c3)CCCN(C(=O)c3ccccc3)C2)CC1,AC50,[1],21.3 µM (active)
same,outcome,[2],inactive
same,outcome,Caspase-3 (Homo sapiens),inactive
same,outcome,[3],inactive
same,outcome,[4],inactive
same,outcome,[5],inactive
same,AC50,[8],23.6 µM (active)
same,outcome,CYP2C8 (gene 1558),inactive
O=C(Oc1ccccc1)c1cccc(C(=O)Oc2ccccc2)c1,outcome,[1],inactive
same,outcome,[2],inactive
same,outcome,Caspase-3 (Homo sapiens),inactive
same,outcome,[3],inactive
same,AC50,[4],52.2 µM (active)
same,outcome,[5],inactive
same,AC50,[6],15.9 µM (active)
same,outcome,CYP2C8 (gene 1558),inactive
CCc1nc(N)nc(N)c1-c1ccc(Cl)cc1,outcome,[1],inactive
same,outcome,[2],inactive
same,outcome,Caspase-3 (Homo sapiens),inactive
same,outcome,[3],inactive
same,AC50,[4],23.8 µM (active)
same,outcome,[5],inactive
same,AC50,[6],82.3 µM (active)
same,AC50,CYP2C8 (gene 1558),79.6 µM (active)
O=Cc1ccccc1C=O,outcome,[1],inactive
same,outcome,[2],inactive
same,outcome,Caspase-3 (Homo sapiens),inactive
same,outcome,[3],inactive
same,AC50,[4],7.32 µM (active)
same,outcome,[5],inactive
same,outcome,[8],inactive
same,outcome,CYP2C8 (gene 1558),inactive
